Screens (PubChem BioAssay)
E coli growth-1 = reduces bacterial viability in AddAB counter-screen; inhibition, % at 11.9 µM; E. coli V3065 growth, OD600 absorbance, 18 h; 330,000 tested, 0.27% active;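 active = inhibition above the campaign's mean inhibition across all tested compounds plus 3 SD, cut at about 9.9% in these data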;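 also: uninfected addAB+ strain grown without phage in ampicillin broth; 0% = DMSO wells and 100% = ciprofloxacin 0.95 µg/ml wells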
E coli growth-2 = blocks Escherichia coli growth | OD600, 23 h; active compounds read low | OD600 absorbance (test concentration not listed) | 330,000 tested, 0.21% active;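 active = OD600 absorbance below the run mean of sample wells minus 3.6 SD, in any replicate, cut at about 0.56 in these data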
AddAB inh = less growth of phage-infected E. coli with AddAB. E. coli expressing H. pylori AddAB, absorbance growth. inhibition, % at 11.9 µM. 330,000 tested, 0.29% active. AID 435030; in the data active = inhibition above about 12%;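 also: 0% = vehicle wells of infected cells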
phage Ecoli inh = E. coli growth loss with phage present; growth absorbance; inhibition, % at 11.9 µM; 360,000 tested, 0.26% active; AID 651602; in the data active = inhibition above about 11%
Tat export inh = blocks Tat-dependent protein export in E. coli | E. coli MC4100 TorA-mCherry Tat export, fluorescence | inhibition, % at 10 µM | 340,000 tested, 0.036% active | AID 488895;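 active = mean replicate inhibition at least 50% and at least half of replicates individually reaching 50%; inconclusive = only one of the two criteria met; inactive = neither criterion met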;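 also: exported cargo escapes ClpAP degradation while cytoplasmic cargo is degraded and loses fluorescence; 0% = median of neutral control wells and 100% = median of NaSCN control wells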
AI-2 QS modul = modulators of Vibrio harveyi AI-2 quorum sensing system; AID 2094; Vibrio harveyi JMH597 AI-2 luminescence/OD600 ratio, 9 h; active compounds read low; strain lacks LuxN and CqsS sensors; 0 = neutral-control median; 300,000 tested, 0.4% active; activity change, % at 7.5 µM; in the data active = activity change below about -75%, passing the limit was not always enough; inconclusive = no clear call, values can overlap the other calls;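 also: luminescence divided by OD600 gain over 9 h not by final OD600 alone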
AddAB confirm = growth loss of T4-infected E. coli expressing H. pylori AddAB, confirmed; inhibition, % at 11.9 µM; 880 tested, 64% active; E. coli V3065 expressing H. pylori AddAB, T4 phage, OD; T4 phage with gene 2 nonsense mutations; shares compounds with AddAB inh;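 active = mean inhibition above a set limit taken from the earlier primary screen, cut at about 13% in these data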;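 also: higher means less bacterial growth since AddAB block lets phage replicate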
RecBCD counter = counter-screen: growth loss of RecBCD+ E. coli with mutant T4 phage; shares compounds with AddAB inh; E. coli V66 + mutant T4 phage, OD growth; inhibition, % at 11.9 µM; 880 tested, 73% active;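 active = mean inhibition above the mean of solvent-only control wells plus 3 SD, cut at about 4% in these data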;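 also: optical density read after an 18 h incubation at 37 °C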
Bact viability = counter-screen for AddAB inhibitors: inhibitors of bacterial viability. shares compounds with AddAB inh. absorbance (AddAB counterscreen). inhibition, % at 11.9 µM. 880 tested, 35% active; in the data active = inhibition above about 25%
RecBCD conf = growth loss of phage-infected V66 E. coli, RecBCD confirmation screen. 890 tested, 45% active. inhibition, % at 11.9 µM. E. coli V66 + T4 2- phage, growth OD. shares compounds with phage Ecoli inh;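 active = mean inhibition over triplicates exceeding the hit threshold derived in the original primary screen, cut at about 11% in these data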
Ecoli viability = counter-screen for RecBCD inhibitors: inhibitors of bacterial viability; shares compounds with phage Ecoli inh; E. coli viability, absorbance (OD) growth; inhibition, % at 11.9 µM; 890 tested, 29% active; AID 651983; in the data active = inhibition above about 20%;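 also: E. coli strain V66 grown with compound alone and no phage infection; 0% = bacteria with DMSO vehicle only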
AddAB phage OD = growth loss of phage-infected AddAB E. coli, RecBCD counter-screen; shares compounds with phage Ecoli inh; E. coli expressing H. pylori AddAB + T4 phage, OD growth; gene 2 mutant T4, recBCD-deleted host; inhibition, % at 11.9 µM; 890 tested, 45% active;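 active = mean inhibition above the solvent-only control wells' mean plus 3 SD, cut at about 22% in these data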;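 also: higher means less bacterial growth from phage killing when AddAB is blocked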
* hit, by the source's call; ? = inconclusive; . = no result shown. Hits are enriched below; roughly 0.79% of the tested compounds scored in any of these assays.

SMILES | E coli growth-1 | E coli growth-2 | AddAB inh | phage Ecoli inh | Tat export inh | AI-2 QS modul | AddAB confirm | RecBCD counter | Bact viability | RecBCD conf | Ecoli viability | AddAB phage OD
CCCCn1nnnc1SCC(=O)c1cc(Cl)ccc1OC | -3.0 | 0.715 | 3.6 | -0.5 | 9.9 | 6.6 | . | . | . | . | . | .
Cc1cc(C(=O)NN=Cc2c(C)n(C)c3ccccc23)n[nH]1 | . | 0.713 | . | . | . | . | . | . | . | . | . | .
CCN(CC)CCN1C(=O)C(=O)C(=C(O)c2c(C)[nH]c(C(=O)OC)c2C)C1c1ccccc1OC (configuration not stated) | . | 0.715 | . | . | . | . | . | . | . | . | . | .
O=C(NNC(=S)Nc1ccc(Cl)c(Cl)c1)c1ccccn1 | 17.5* | 0.568 | 13.6* | 16.8* | 3.4 | ? | 25.8* | 16.9* | 25.3* | 13.8* | 14.0 | 34.4*
C[C@H]1[C@H](NC(=O)C(=NOC(C)(C)C(=O)O)c2csc(N)n2)C(=O)N1S(=O)(=O)O | 99.3* | . | 99.8* | 100.0* | -8.8 | . | 100.3* | 99.2* | 100.6* | 97.7* | 98.9* | 100.8*
CON=C(CNC(=O)c1ccc(Cl)cc1Cl)c1ccc(Cl)cc1 | . | 0.764 | . | . | . | . | . | . | . | . | . | .
CCC(C)C1CN(C(C)CN2CCCC2CN2C(N)=NCC2CC(C)C)C(=N)N1CCc1ccc(Cl)c(Cl)c1 (configuration not stated) | . | 0.611 | . | . | . | . | . | . | . | . | . | .
CC(=O)OCC1=C(C(=O)O)N2C(=O)[C@@H](NC(=O)Cc3ccccc3)[C@H]2SC1 | . | . | . | 0.8 | 1.3 | . | . | . | . | . | . | .
NC(=S)NN=Cc1cn(CCC(=O)O)nc1-c1cccc(Br)c1 | . | 0.699 | . | . | . | . | . | . | . | . | . | .
COc1c(N2CCN(C(=S)NCc3ccccc3)C(C)C2)c(F)cc2c(=O)c(C(=O)O)cn(C3CC3)c12 (configuration not stated) | 104.1* | 0.0785* | 101.9* | 96.9* | 33.4 | 20.4 | 100.8* | 99.1* | 100.5* | 103.1* | 104.5* | 104.7*
CN(C)c1ccc(O)c2c1CC1CC3[C@@H](N(C)C)C(=O)C(C(N)=O)C(=O)[C@]3(O)C(=O)C1C2=O (some centres not stated) | 102.2* | . | 98.2* | 101.2* | 144.8* | . | 100.2* | 100.0* | 102.3* | 100.0* | 101.1* | 98.1*
CCOC(=O)[C@@H]1[C@H]2COc3cc(OC)ccc3[C@H]2N2C(=O)N(c3ccc(C(F)(F)F)cc3)C(=O)[C@]12C | 9.1 | . | 14.1* | 15.2* | -6.7 | . | 2.0 | 8.4* | 1.0 | 6.7 | 8.7 | 11.0
CN(C)c1ccc(O)c2c1CC1CC3C(N(C)C)C(=O)C(C(N)=O)=C(O)[C@@]3(O)C(=O)C1=C2O (some centres not stated) | 101.2* | 0.0685* | 99.0* | 98.6* | 149.6* | -120.2* | 98.0* | 98.9* | 99.7* | 103.3* | 105.2* | 103.8*
O=C(N/N=C/c1c(O)ccc2ccccc12)c1cccc(C(F)(F)F)c1 | 21.9* | . | 27.8* | 18.0* | -5.1 | 19.4 | 14.2* | 16.5* | 6.5 | 8.0 | 13.2 | 19.6
CC(Cc1ccccc1)=NNC(=O)CNC(=O)c1ccc(C(C)(C)C)cc1 | . | 0.679 | . | . | . | . | . | . | . | . | . | .
C=CCNC(=S)N1CCN(c2cc3c(cc2F)c(=O)c(C(=O)O)cn3CC)CC1 | 99.3* | 0.0765* | 100.5* | 40.9* | 7.3 | 31.8 | 103.4* | 101.1* | 104.2* | 103.4* | 104.7* | 104.1*
CC(C)Nc1ccc(Nc2ccnc3cc4ccccc4cc23)cc1 | 4.8 | 0.598 | 5.0 | 8.9 | -1.4 | 51.5 | . | . | . | . | . | .
CCn1cc(C(=O)O)c(=O)c2cc(F)c(N3CCN(C(=S)Nc4ccc(OC)cc4)CC3)cc21 | 100.7* | 0.076* | 99.7* | 101.1* | 72.1* | 8.2 | 98.9* | 99.2* | 99.2* | 103.9* | 104.2* | 104.0*
CC(=O)NC(c1ccc(C(C)C)cc1)c1ccc2cccnc2c1O (configuration not stated) | 24.1* | . | 19.7* | 23.3* | 2.9 | 34.1 | 14.6* | 17.4* | 14.5 | 13.3* | 16.4 | 19.9
O=C(O)CCC(=NNC(=O)c1ccncc1)c1ccccc1 | . | 0.676 | . | . | . | . | . | . | . | . | . | .
CN(C)c1ccc(NC(=O)C=Cc2ccccc2Cl)cc1 | . | 0.69 | . | . | . | . | . | . | . | . | . | .
O=C(NNC(=O)c1cc2ccccc2o1)c1ccncc1 | -0.5 | 0.644 | -1.8 | 4.2 | 4.9 | . | . | . | . | . | . | .
O=C1c2cccc3c([N+](=O)[O-])ccc(c23)C(=O)N1c1ccccn1 | -2.4 | 0.668 | 1.4 | 2.6 | -12.2 | 4.8 | . | . | . | . | . | .
C[C@H]1c2cccc(O)c2C(=O)C2C(=O)C3(O)C(=O)C(C(N)=O)C(=O)[C@@H](N(C)C)[C@@H]3[C@@H](O)[C@@H]21 (some centres not stated) | 100.1* | . | 100.3* | 97.8* | 148.5* | . | 100.5* | 100.0* | 100.8* | 99.2* | 99.9* | 101.5*
O=C(CSc1nc2ccccc2s1)Nc1ccc(N2CCOCC2)c(Cl)c1 | 12.2* | 0.656 | 21.4* | 15.6* | -23.4 | 0.2 | 18.9* | 11.7* | 15.9 | 10.8 | 13.0 | 24.4*
SMILES | E coli growth-1 | E coli growth-2 | AddAB inh | phage Ecoli inh | Tat export inh | AI-2 QS modul | AddAB confirm | RecBCD counter | Bact viability | RecBCD conf | Ecoli viability | AddAB phage OD
Cc1ccsc1C=Nn1c(-c2ccco2)n[nH]c1=S | . | 0.754 | . | . | . | . | . | . | . | . | . | .
CCCC(=O)NC(c1ccccc1)c1ccc2cccnc2c1O (configuration not stated) | 31.8* | . | 23.6* | 20.5* | 4.1 | . | 25.5* | 24.7* | 21.0 | 18.1* | 23.9* | 29.4*
COc1cccc(NC(=O)CN2C(=O)NC3(CCCC3)C2=O)c1 | -1.7 | 0.685 | 1.8 | 1.3 | -8.2 | 16.9 | . | . | . | . | . | .
COc1ccc(C2CC(=O)C=C(c3ccc(NC(C)=O)cc3)C2)cc1OC (configuration not stated) | . | 0.649 | . | . | . | . | . | . | . | . | . | .
CCCCC(=O)NC(c1ccccc1Cl)c1ccc2cccnc2c1O (configuration not stated) | 27.7* | . | 18.7* | 21.4* | -0.9 | -26.9 | 22.3* | 19.4* | 18.8 | 14.5* | 18.0 | 24.0*
O=C1c2ccccc2NC(c2ccc(-c3ccc(C(F)(F)F)cc3)o2)N1O (configuration not stated) | 21.1* | 0.656 | 17.4* | 14.9* | -11.0 | . | 17.1* | 7.7* | 5.8 | 7.5 | 7.9 | 12.3
CC(C)(C)C1C=C(C(=O)Nc2ccccc2)OC(OCc2ccc(CO)cc2)C1 (configuration not stated) | . | 0.694 | . | . | . | . | . | . | . | . | . | .
CCCC(=O)NC(c1ccc(OC)cc1)c1ccc2cccnc2c1O (configuration not stated) | 30.2* | 0.637 | 28.0* | 30.5* | -0.8 | ? | 25.4* | 25.0* | 17.6 | 16.4* | 22.6* | 22.9*
